Source: PubChem BioAssay (EPA / NIEHS)
Several values for one entry are separate records, joined by “and”; a condition that tells them apart may be missing. Equal entries are not always repeated. Results filed as inconclusive are left out. Activity calls are given as the source filed them. The calls were made as follows, unless noted: active = hit-call score of the fitted dose curve at least 0.9, where 1 is the maximum; inactive = score below 0.9.

Assays:
[1] = biological target: Retinoic acid receptor RXR-alpha (Homo sapiens) (UniProt P19793); experiment: ATG_RXRa_TRANS: Attagene TRANS-FACTORIAL HepG2 Assay for human Retinoid X Receptor alpha (RXRa) (AID 2283012; active = hit-call score of the fitted dose curve at least 0.9, where 1 is the maximum)
Outline: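 Read-out: fluorescent reporter-transcript fragments quantified by capillary electrophoresis after RT-PCR. Transiently transfected HepG2 cells carrying GAL4-UAS reporters and NR-GAL4 chimeras were exposed to chemical for 24 h; activity scored as increase over DMSO.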

[2] = biological target: human Retinoid X Receptor beta (RXRb), RXRB (gene 6257) (UniProt P28702); experiment: ATG_RXRb_TRANS: Attagene TRANS-FACTORIAL HepG2 Assay for human Retinoid X Receptor beta (RXRb) (AID 2283013; active = hit-call score of the fitted dose curve at least 0.9, where 1 is the maximum)
Outline: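 Read-out: reporter mRNA induction via RT-PCR plus capillary electrophoresis fluorescence, analysed as signal increase relative to DMSO. Cells were human HepG2, transiently transfected with GAL4-UAS reporter constructs and chimeric receptor-Gal4 fusions, dosed for 24 h.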

[3] = biological target: human Thyroid Receptor alpha (THRa1), THRA (gene 7067) (UniProt P10827); experiment: ATG_THRa1_TRANS: Attagene TRANS-FACTORIAL HepG2 Assay for human Thyroid Receptor alpha (THRa1) (AID 2283014; active = hit-call score of the fitted dose curve at least 0.9, where 1 is the maximum)
Outline: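 Transient HepG2 transfection, NR-Gal4 chimera driving GAL4-UAS reporters; 24 h compound exposure; total RNA, oligo(dT) RT, PCR, fluorescent primer extension, capillary electrophoresis. Upward direction vs DMSO control.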

[4] = read-out: E-selectin (Homo sapiens) (UniProt P16581); experiment: BSK_3C_Eselectin: BioMAP Diversity Plus: 3C Assay for Eselectin Biomarker Activity (AID 2283015); conditions: primary human endothelial cells (HUVEC); actives raise or lower the signal
Outline: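 HUVEC, 3C stimulation; compound exposure 24 h; E-selectin by ELISA; gain- or loss-of-signal fitted bidirectionally vs DMSO baseline.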

[5] = read-out: Interleukin-1 alpha (IL1a), IL1A (gene 3552); experiment: BSK_BE3C_IL1a: BioMAP Diversity Plus: BE3C Assay for Interleukin-1 alpha (IL1a) Biomarker Activity (AID 2283016); conditions: primary human bronchial epithelial cells; actives raise or lower the signal
Outline: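 ELISA read-out of IL-1a from human lung bronchial epithelial primary cells, 24 h post-dose. Gain or loss of signal fitted relative to DMSO negative control.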

[6] = read-out: Monocyte Chemoattractant Protein-1 (MCP1), CCL2 (gene 6347); experiment: BSK_3C_MCP1: BioMAP Diversity Plus: 3C Assay for Monocyte Chemoattractant Protein-1 (MCP1) Biomarker Activity (AID 2283017); conditions: primary human endothelial cells (HUVEC); actives raise or lower the signal
Outline: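 HUVEC, 3C system; 24 h chemical exposure; MCP-1 by ELISA; bidirectional curve fit vs DMSO baseline.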

[7] = read-out: Monocyte Chemoattractant Protein-1 (MCP1), CCL2 (gene 6347); experiment: BSK_4H_MCP1: BioMAP Diversity Plus: 4H Assay for Monocyte Chemoattractant Protein-1 (MCP1) Biomarker Activity (AID 2283018); conditions: primary human endothelial cells (HUVEC); actives raise or lower the signal
Outline: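 HUVEC primary cells, 24 h post-dose, MCP-1 by ELISA. Gain or loss of signal fitted bidirectionally vs DMSO baseline. Cytotoxicity: SRB stain (0.1% after 10% TCA fixation), read 560 nm, parallel cultures.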

[8] = read-out: Human Leukocyte Antigen - DR isotype (HLADR), HLA-DRA (gene 3122); experiment: BSK_3C_HLADR: BioMAP Diversity Plus: 3C Assay for Human Leukocyte Antigen - DR isotype (HLADR) Biomarker Activity (AID 2283019); conditions: primary human endothelial cells (HUVEC); actives raise or lower the signal
Outline: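 HUVEC, 3C stimulation, 24 h post-dose; HLA-DR by ELISA; bidirectional curve fit vs DMSO baseline; gain or loss of signal scored.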

[9] = biological target: human RAR-related Orphan Receptor gamma (RORg), RORC (gene 6097) (UniProt P51449); experiment: ATG_RORg_TRANS: Attagene TRANS-FACTORIAL HepG2 Assay for human RAR-related Orphan Receptor gamma (RORg) (AID 2283011; active = hit-call score of the fitted dose curve at least 0.9, where 1 is the maximum)
Outline: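 Transient MRTU transfection of HepG2 (TRANS format, exogenous NR-Gal4 chimera). 24 h dosing. Total RNA → oligo(dT) RT → PCR → 6-FAM labelling → HpaI cut → CE. Gain vs DMSO.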

[10] = read-out: Interleukin-8 (IL8), CXCL8 (gene 3576); experiment: BSK_3C_IL8: BioMAP Diversity Plus: 3C Assay for Interleukin-8 (IL8) Biomarker Activity (AID 2283020); conditions: primary human endothelial cells (HUVEC); actives raise or lower the signal
Outline: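 HUVEC, 3C stimulation; 24 h compound exposure; IL-8 read by ELISA; gain or loss of signal fitted relative to DMSO control.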

Measured: AC50

Sequence of Retinoic acid receptor RXR-alpha (Homo sapiens) (P19793 whole entry, looked up, the tested form may be a part): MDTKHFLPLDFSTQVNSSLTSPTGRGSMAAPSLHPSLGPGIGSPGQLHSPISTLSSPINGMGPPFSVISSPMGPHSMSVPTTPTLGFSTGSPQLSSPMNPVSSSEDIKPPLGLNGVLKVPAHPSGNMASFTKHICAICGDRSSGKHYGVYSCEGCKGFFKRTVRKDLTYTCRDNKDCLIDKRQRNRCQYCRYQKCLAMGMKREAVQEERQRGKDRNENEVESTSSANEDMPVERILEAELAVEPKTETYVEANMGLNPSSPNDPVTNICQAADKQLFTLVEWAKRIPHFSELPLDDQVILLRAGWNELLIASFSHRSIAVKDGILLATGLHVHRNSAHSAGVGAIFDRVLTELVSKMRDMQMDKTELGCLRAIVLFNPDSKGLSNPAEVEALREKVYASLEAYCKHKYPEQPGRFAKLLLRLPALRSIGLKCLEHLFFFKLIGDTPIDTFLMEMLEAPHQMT
Sequence of human Retinoid X Receptor beta (RXRb), RXRB (gene 6257) (P28702 whole entry, looked up, the tested form may be a part): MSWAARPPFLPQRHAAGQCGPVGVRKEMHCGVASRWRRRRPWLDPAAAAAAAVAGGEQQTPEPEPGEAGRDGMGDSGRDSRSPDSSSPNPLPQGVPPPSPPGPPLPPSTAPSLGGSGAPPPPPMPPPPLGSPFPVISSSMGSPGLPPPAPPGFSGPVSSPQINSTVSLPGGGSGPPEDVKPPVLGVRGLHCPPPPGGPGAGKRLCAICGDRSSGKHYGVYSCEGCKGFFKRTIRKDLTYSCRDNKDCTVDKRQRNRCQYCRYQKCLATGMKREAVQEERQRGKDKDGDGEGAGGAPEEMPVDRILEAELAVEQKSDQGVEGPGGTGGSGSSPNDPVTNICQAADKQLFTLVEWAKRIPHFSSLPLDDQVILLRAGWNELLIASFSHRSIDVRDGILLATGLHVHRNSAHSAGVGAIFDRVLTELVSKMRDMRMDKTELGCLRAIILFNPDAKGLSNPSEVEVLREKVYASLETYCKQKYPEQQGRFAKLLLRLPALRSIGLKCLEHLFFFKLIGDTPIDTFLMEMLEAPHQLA
Sequence of E-selectin (Homo sapiens) (P16581 whole entry, looked up): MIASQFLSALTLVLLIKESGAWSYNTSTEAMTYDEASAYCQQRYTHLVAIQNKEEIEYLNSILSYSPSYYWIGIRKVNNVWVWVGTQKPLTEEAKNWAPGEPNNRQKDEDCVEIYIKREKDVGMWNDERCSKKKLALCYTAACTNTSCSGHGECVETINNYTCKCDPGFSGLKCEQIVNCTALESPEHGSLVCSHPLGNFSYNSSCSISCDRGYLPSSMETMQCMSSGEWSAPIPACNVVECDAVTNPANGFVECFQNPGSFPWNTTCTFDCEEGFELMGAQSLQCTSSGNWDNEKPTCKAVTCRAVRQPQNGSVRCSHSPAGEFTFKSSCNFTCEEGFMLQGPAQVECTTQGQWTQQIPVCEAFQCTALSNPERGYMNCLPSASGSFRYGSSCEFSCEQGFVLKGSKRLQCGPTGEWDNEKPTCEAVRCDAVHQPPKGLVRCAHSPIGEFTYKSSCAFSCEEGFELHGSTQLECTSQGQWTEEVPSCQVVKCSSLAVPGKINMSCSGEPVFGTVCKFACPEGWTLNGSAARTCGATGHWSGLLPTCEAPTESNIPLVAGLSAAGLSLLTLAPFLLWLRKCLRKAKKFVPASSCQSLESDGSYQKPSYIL
Sequence of human Thyroid Receptor alpha (THRa1), THRA (gene 7067) (P10827 whole entry, looked up, the tested form may be a part): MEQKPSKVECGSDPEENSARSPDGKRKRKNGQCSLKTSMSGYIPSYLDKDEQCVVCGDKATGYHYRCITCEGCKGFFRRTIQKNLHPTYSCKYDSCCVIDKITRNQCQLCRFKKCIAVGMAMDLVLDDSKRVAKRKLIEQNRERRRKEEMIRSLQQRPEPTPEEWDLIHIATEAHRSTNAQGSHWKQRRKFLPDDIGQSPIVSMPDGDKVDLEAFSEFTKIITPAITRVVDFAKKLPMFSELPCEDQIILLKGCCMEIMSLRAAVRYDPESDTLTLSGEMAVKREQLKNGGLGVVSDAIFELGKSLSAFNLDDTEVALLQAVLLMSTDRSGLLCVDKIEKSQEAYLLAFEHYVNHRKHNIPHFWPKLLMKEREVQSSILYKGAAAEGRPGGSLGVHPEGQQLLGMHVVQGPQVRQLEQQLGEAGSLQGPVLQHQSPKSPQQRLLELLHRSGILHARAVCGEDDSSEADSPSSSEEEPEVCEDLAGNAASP
Sequence of human RAR-related Orphan Receptor gamma (RORg), RORC (gene 6097) (P51449 whole entry, looked up, the tested form may be a part): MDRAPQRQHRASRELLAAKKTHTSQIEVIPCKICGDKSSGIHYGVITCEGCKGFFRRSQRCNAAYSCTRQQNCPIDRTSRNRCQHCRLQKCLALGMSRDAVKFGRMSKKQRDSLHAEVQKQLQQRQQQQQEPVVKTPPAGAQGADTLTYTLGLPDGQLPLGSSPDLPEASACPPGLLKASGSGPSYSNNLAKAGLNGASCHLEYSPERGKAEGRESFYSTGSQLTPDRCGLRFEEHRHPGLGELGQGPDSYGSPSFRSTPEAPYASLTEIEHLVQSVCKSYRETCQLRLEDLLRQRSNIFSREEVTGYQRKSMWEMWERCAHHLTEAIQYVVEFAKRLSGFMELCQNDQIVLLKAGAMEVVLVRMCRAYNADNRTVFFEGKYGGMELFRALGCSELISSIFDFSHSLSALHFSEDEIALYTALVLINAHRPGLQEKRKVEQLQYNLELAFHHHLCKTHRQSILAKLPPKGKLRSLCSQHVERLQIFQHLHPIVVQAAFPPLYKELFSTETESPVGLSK

CCCCCCCCN(C)CCCCCCCC
active: [2] 43.5 µM
inactive: [1] | [3] | [4] | [5] | [6] | [7] | [8]

O=C(OCCCCCCOC(=O)c1ccccc1)c1ccccc1
inactive: [9] | [2] | [3] | [4] | [5] | [6] | [7] | [8] | [10]

CCCC(=O)OCCC(C)C
inactive: [9] | [3] | [4] | [5] | [6] | [7] | [8] | [10]

CN(C)c1ccc(C(=C2C=CC(=[N+](C)C)C=C2)c2ccc(N(C)C)cc2)cc1
inactive: [1] | [3]
active: [4] 0.815 µM | [5] 2.36 µM | [6] 0.798 µM | [7] 0.66 µM | [8] 0.344 µM

Cc1c2ccccc2c(C)c2c1ccc1ccccc12
active: [2] 15 µM | [6] 5.5 µM | [7] 13 µM | [8] 14.3 µM | [10] 35.9 µM
inactive: [4] | [5]

COCC(C)OCC(C)OCC(C)O (configuration not stated)
inactive: [2] | [3] | [4] | [5] | [6] | [7] | [8]

c1ccc2n[nH]nc2c1
inactive: [1] | [3] | [4] | [5] | [6] | [7] | [8]

OCCO
inactive: [1] | [2] | [3] | [4] | [5] | [6] | [7] | [8] | [10]

CCCCCc1ccc(N)cc1
active: [8] 14.5 µM
inactive: [1] | [2] | [3] | [4] | [5] | [6] | [7]

CCN(CC)C(=O)c1cc(S(=O)(=O)Cc2ccccc2)c(N2CCC(c3ccccc3)CC2)cc1N(CC)CCN(C)C
active: [4] 27.2 µM | [5] 9.53 µM | [6] 10.4 µM | [7] 18.7 µM | [8] 6.27 µM

C[C@]12CC[C@@H]3c4ccc(O)cc4CC[C@H]3[C@@H]1CCC2=O
active: [8] 31.7 µM
inactive: [1] | [4] | [5] | [6] | [7]

Clc1ccccc1C(c1ccccc1)(c1ccccc1)n1ccnc1
active: [4] 30.8 µM | [5] 7.88 µM | [6] 15.9 µM | [7] 16.9 µM | [8] 15.7 µM | [10] 27.2 µM
inactive: [1]

c1ccc(C[n+]2cccc3ccccc32)cc1
inactive: [1] | [2] | [3] | [4] | [5] | [6] | [7] | [8]

Cc1cc(F)ccc1-c1cc(N2CC[C@@H](O)[C@H]2CO)ncc1N(C)C(=O)C(C)(C)c1cc(C(F)(F)F)cc(C(F)(F)F)c1
active: [4] 10.9 µM | [5] 14.6 µM | [6] 10 µM | [7] 6.91 µM | [8] 9.43 µM
inactive: [1]

NC(=O)c1nc(-c2cccc(-c3cc(F)ccc3OCC(F)(F)C(F)(F)F)c2)n[nH]1
active: [4] 34.9 µM | [5] 38.8 µM | [6] 35.3 µM | [7] 29.3 µM | [8] 22.6 µM
inactive: [1]

Cc1oc2c(NC(=O)c3c(Cl)cccc3Cl)cccc2c1C(C)(C)O
active: [4] 13 µM | [5] 23.6 µM | [8] 21.8 µM
inactive: [1] | [3] | [6] | [7] | [10]

O=C(Nc1ccc(Cl)cc1)Nc1ccc(Cl)c(Cl)c1
inactive: [1] | [2] | [3] | [4] | [5]
active: [6] 3.28 µM | [7] 4.31 µM | [8] 1.68 µM | [10] 1.87 µM

CCN(Cc1cccc(S(=O)(=O)O)c1)c1ccc(C(=C2C=CC(=[N+](CC)Cc3cccc(S(=O)(=O)O)c3)C=C2)c2ccccc2S(=O)(=O)[O-])cc1
inactive: [1] | [3] | [4] | [5] | [6] | [7] | [8]

CCCOC(=O)c1cc(O)c(O)c(O)c1
inactive: [2] | [3] | [4] | [5] | [6] | [7] | [8] | [10]

CN(C)C(=O)C1(N2CCCCC2)CCN(CC[C@@]2(c3ccc(Cl)c(Cl)c3)CN(C(=O)c3ccccc3)CCO2)CC1
active: [4] 29.8 µM | [5] 29.2 µM | [6] 22.9 µM | [7] 18.9 µM | [8] 12.4 µM | [10] 24.3 µM
inactive: [1] | [3]

CCOC(=O)O[C@H](C)OC(=O)c1ccc2c(c1)cc(C(=O)NC1CCN(C(C)C)CC1)n2Cc1cc(-c2ccc(Cl)s2)on1
active: [4] 7.05 µM | [5] 11 µM | [6] 6.56 µM | [7] 5.27 µM | [8] 7.08 µM | [10] 6.77 µM

CCCCCCCCCCCC[N+](C)(C)C
inactive: [1] | [2] | [3]
active: [4] 1.98 µM | [5] 31.9 µM | [6] 20 µM | [7] 16.3 µM | [8] 15.2 µM | [10] 12.7 µM

CCCCCCCCCC(=O)O
inactive: [1] | [4] | [5] | [6] | [7] | [8]
active: [2] 30.2 µM and 68.3 µM

CN1C(=O)N(c2ccccc2Br)Cc2cnc(Nc3ccc4c(c3)OCC(CO)O4)nc21 (configuration not stated)
active: [4] 15.2 µM | [5] 2.57 µM | [6] 14.7 µM | [7] 2.11 µM | [8] 9 µM | [10] 12.2 µM

CCN(Cc1cccnc1)C(=O)c1cccc(Cl)c1[C@]1(C)C(=O)N(Cc2ccc(OC)cc2OC)c2ccc(Cl)cc21
active: [4] 6.76 µM | [6] 6.68 µM | [8] 8.86 µM
inactive: [1] | [5] | [7]

CC1=CC(=O)/C(=C(/C)O)C(=O)O1
inactive: [2] | [3] | [4] | [5] | [6] | [7] | [8] | [10]

CC[C@H](NC(=O)c1cc(F)ccc1NS(=O)(=O)c1cccc2cccnc12)c1ccccc1
inactive: [1] | [4] | [5] | [6] | [7] | [8] | [10]

CC(C)(C)c1csc(-c2cc3cc(OCc4ccccc4CC(=O)O)ccc3o2)n1
inactive: [1] | [4]
active: [5] 10 µM | [6] 21.6 µM | [7] 22.6 µM | [8] 17.3 µM

Cc1cn([C@H]2C[C@H](N=[N+]=[N-])[C@@H](CO)O2)c(=O)[nH]c1=O
inactive: [1] | [2] | [4] | [5] | [6] | [7] | [8]

Oc1ccc2ccccc2c1
inactive: [1] | [2] | [4] | [5] | [6] | [7] | [8] | [10]

CCCCOC(=O)CC(CC(=O)OCCCC)(OC(C)=O)C(=O)OCCCC
inactive: [1] | [3] | [4] | [5] | [6] | [7] | [8]

CCCCCCCCOc1ccc(C(=O)c2ccccc2)c(O)c1
active: [8] 24.7 µM
inactive: [1] | [3] | [4] | [5] | [6] | [7]

O=C=NCCCCCCN=C=O
inactive: [1] | [2] | [4] | [5] | [6] | [7] | [8]

COc1ccc2cc(S(=O)(=O)N[C@H](CC(=O)N[C@H](Cc3ccc(CN4[C@H](C)CCC[C@@H]4C)cc3)C(=O)N(C)C(C)C)c3ccc4c(c3)OCO4)ccc2c1
active: [6] 12.5 µM | [7] 8.16 µM | [8] 24.3 µM
inactive: [1] | [4] | [5]

CC1(C)NC(=O)N(c2ccc([N+](=O)[O-])c(C(F)(F)F)c2)C1=O
inactive: [1] | [2] | [3] | [4] | [5] | [6] | [7] | [8]

CC[C@@H]1C[C@H](N(Cc2cc(C(F)(F)F)cc(C(F)(F)F)c2)C(C)=O)c2cc(C(F)(F)F)ccc2N1C(=O)OC(C)C
inactive: [1] | [2] | [4] | [5] | [6] | [7] | [8]

CC(C)(c1cc(Br)c(O)c(Br)c1)c1cc(Br)c(O)c(Br)c1
active: [4] 29 µM | [5] 5.72 µM | [6] 29.9 µM | [7] 26.6 µM | [8] 27.2 µM | [10] 31.8 µM
inactive: [1] | [2] | [3]

Cc1occc1C(=O)Nc1ccc(C(=O)N2CCC(F)(F)/C(=C\C(=O)N3CCC(N4CCCCC4)CC3)c3ccccc32)cc1
active: [2] 55.2 µM | [3] 53.8 µM
inactive: [4] | [5] | [6] | [7] | [8] | [10]

O=c1ccc2ccccc2o1
inactive: [4] | [5] | [6] | [7] | [8] | [10]

CC(C)(C)c1cc(/C=C2\SC(N)=NC2=O)cc(C(C)(C)C)c1O
inactive: [1] | [2] | [5]
active: [4] 29.3 µM | [6] 30.6 µM | [7] 20 µM | [8] 27.5 µM

COc1cccc([C@H](O)C2CCN(CCc3ccc(F)cc3)CC2)c1OC
inactive: [1] | [4] | [5] | [6] | [7] | [8] | [10]
